Assay outcomes (PubChem BioAssay)
TDP1 block = qHTS Assay for Inhibitors of Tyrosyl-DNA Phosphodiesterase (TDP1). Potency, µM (top dose mostly 130 µM), inactives show at the top dose activity change, negative = inhibition, most hits filed as inhibitors. 0.28% of 350,000 active. Tyrosyl-DNA phosphodiesterase 1 (Homo sapiens), Q9NUW8. recombinant TDP1, AlphaScreen DNA substrate cleavage; further: nearly all actives have a fitted effect of over 40% in size
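Compounds were preincubated with Tdp1 (1 nM final) for 15 min at room temperature before substrate (15 nM final) started a 5 min reaction; beads (10 ug/ml final) were then added for 10 min before AlphaScreen detection.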
RGS4 inhibitor = Inhibitors of Regulator of G Protein Signaling (RGS) 4: qHTS; Transcreener GDP fluorescence polarization, RGS4-accelerated GTP hydrolysis; Regulator of G-protein signaling 4 (Homo sapiens), P49798; 0.039% of 390,000 active; Potency, µM (series often up to 114 µM), inactives show top-dose activity change, negative = inhibition, usual class: inhibitors; further: nearly all actives have a fitted effect of over 75% in size
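MLSMR compounds (23 nl, pin-transferred) preincubated 10 min at room temperature with a 500nM (2x) first reagent, then RGS4 at 900nM (2x) plus Transcreener GDP mix added; fluorescence polarization (620/688 nm) read before and after 90 min at 30 °C.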
GCN5L2 inh = qHTS Assay for Inhibitors of GCN5L2. Histone acetyltransferase KAT2A (Homo sapiens), Q92830. GCN5L2 HAT assay, ThioGlo1 CoA-SH fluorescence. Potency, µM (top dose mostly 58.9 µM), for the others: top-dose activity change, negative = inhibition, hits mostly inhibitors. 0.21% of 390,000 active. AID 504327, 2011
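ThioGlo1-coupled HAT assay: 20nM GCN5L2, 70uM acetyl-CoA, 75uM H3(1-25) peptide, pH 7.5. Fluorescence read at 340/540nm at start and after 20 min at room temperature.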
APE1 inh = qHTS Assay for Inhibitors of the Human Apurinic/apyrimidinic Endonuclease 1 (APE1). DNA repair nuclease/redox regulator APEX1 (Homo sapiens), P27695. recombinant APE1, TAMRA/BHQ-2 abasic DNA cleavage fluorescence. Potency, µM (highest dose often 65.8 µM), inactives show at the top dose activity change, negative = inhibition, actives largely listed as inhibitors. 0.35% of 350,000 active. AID 2517, 2012;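 further: plate controls were vehicle for no effect and reference inhibitor for full effect; nearly all actives have a fitted effect of over 55% in size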
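APE1 at 0.75 nM final was preincubated with compound 15 min at room temperature, then 50 nM double-stranded THF abasic-site substrate (5'-TAMRA/3'-BHQ-2) was added. Fluorescence (ex 525/em 598 nm) was read kinetically; third-minus-first read gave activity.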
RECQ1 inh = qHTS Assay for Inhibitors of RecQ-Like Dna Helicase 1 (RECQ1). ATP-dependent DNA helicase Q1 (Homo sapiens), P46063. RECQ1 DNA unwinding, red fluorescence kinetic read. 0.54% of 240,000 active. AID 2549, 2010. Potency, µM (titrated, usually from 57.3 µM), for inactives: top-dose activity, negative = inhibition, usual class: inhibitors;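 further: plate controls were vehicle for no effect and no enzyme for full effect; nearly all actives have a fitted effect of over 30% in size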
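50 nM RECQ1T1 preincubated 15 min with compound in Tris pH 8.0 buffer with MgCl2, DTT, Tween-20 and 2.5 ug/ml poly(dI-dC); started with 200 nM TAMRA/BHQ-2 forked duplex and 2 mM ATP. Unwinding read as fluorescence (525/598 nm), two reads 2 h apart.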
BLM helicase inh = qHTS Assay for Inhibitors of Bloom's syndrome helicase (BLM); 0.2% of 350,000 active; recombinant BLM DNA unwinding, fluorescence dequenching; Potency, µM (doses to about 56.1 µM), for inactives: at the top dose activity change, negative = inhibition, actives largely listed as inhibitors; AID 2528, 2010; RecQ-like DNA helicase BLM (Homo sapiens), P54132;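 further: plate controls were vehicle for no effect and no enzyme for full effect; nearly all actives have a fitted effect of over 35% in size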
Active calls of the source: *; i = inactive; u = inconclusive; x = not tested or not shown; ! = a repeat was not active; [ ] = dose if it differs, or a comment. A selection: hits, their analogues and other compounds. The true share with any hit is near 0.87%. The call rests on the fitted dose curve; in most records, active means well fitted curve in the direction sought with a large enough effect; inconclusive means small, poorly fitted or top-dose-only effect, or another doubt; inactive means no such curve, though single readings can be large; an effect the other way counts as inactive or inconclusive. Unless noted, on the % scale 0 is the no-effect control and ±100 the full control effect; potency means the concentration at half of the fitted maximal effect.

SMILES	TDP1 block	RGS4 inhibitor	GCN5L2 inh	APE1 inh	RECQ1 inh	BLM helicase inh
C=CCNC(=S)Nc1ccc2nsnc2c1	2%	6%	4%	-3%	3%	-6%
CCC(=O)c1ccc(CCCCCC(=O)O)s1	18µM*	-22%	-11%	u	-14%	-4%
CSc1nc(N2CCN(CCO)CC2)c2sc3nc(-c4ccco4)c4c(c3c2n1)CCC4	4%	x	-4%	17%	-2%	13µM*
COC(F)(F)C(Cl)Cl	x	x	8%	x	x	3%
CSc1nc(NCCN(C)C)c2sc3nc(-c4ccco4)c4c(c3c2n1)CCC4	x	-10%	x	x	x	x
COc1ccc(C2=CC3=C(Br)C(=O)C(C)(OC(=O)C4CCCC4)C(=O)C3=CO2)cc1 (stereo not drawn)	2%	u	-4%	-1%	3%	-4%
O=C1NN(c2ccc(Cl)cc2)C(=O)/C1=C\c1ccc(-c2cccc(C(=O)O)c2)o1	x	u	-27%	7.9µM*	u	-26%
S=c1[nH]nc(-c2cccnc2)n1/N=C/C=C/c1ccco1	40µM*	-12%	u	-14%	u	20µM*
CCNc1nc(NCC)n2c(SCC(=O)Nc3ccc(F)cc3)nnc2n1	6%[0.505 µM]	-6%	-5%	12µM*	x	x
COc1ccc(S(=O)(=O)N(C)Cc2cccs2)cc1Br	-7%	5%	-6%	-6%	i	-7%
COc1ccc(-c2nnc(NC(=O)c3ccco3)s2)cc1	40µM*	16%	-5%	-8%	x	-18%
CC(=O)OCC(NC(=O)C(CCCCNC(=O)OCc1ccccc1)NC(=O)OC(C)(C)C)C1OC(n2cc(F)c(=O)[nH]c2=O)C(OC(C)=O)C1OC(C)=O (stereo not drawn)	9%	4%	x	0%	11%	2%
CCOC(=O)c1c(N)sc(=S)c2c1CCC2	x	-18%	-4%	35µM*	u	-27%
COc1ccc(/C=N/N=C2/NC(=O)C(CC(=O)O)S2)cc1OCc1ccc(Cl)cc1Cl (stereo not drawn)	71µM*	-18%	-22%	u	1%	-8%
S=c1nc(-c2ccccc2)[nH]n1-c1ccccc1	2%	-27%	13µM*	17%	-11%	-4%
C=C1c2cccc(OC)c2O[C@H](C(=O)OCC)[C@@H]1CCC(C)C	x	x	-14%[88.6 µM]	0%	-12%[81.1 µM]	-3%[75.6 µM]
N#CC(C#N)=C1C=C2C=C(N3CCCCC3)CCC2CC1 (stereo not drawn)	8%	-6%	-3%	9%	28µM*	-21%
O=C(CCCCCNC(=O)c1ccccc1)N/N=C/c1ccco1	40µM*	7%	-6%	u	1%	-9%
CCCCCCCCCCCCCCCC(=O)OCC(O)C1OC(=O)C(O)=C1O (stereo not drawn)	u	x	8.9µM*	x	u	u
COc1ccc(-c2csc(NC(=O)c3ccccc3NS(=O)(=O)c3ccc(C)cc3)n2)cc1	2%	3%	-29%	-6%	u	-21%
c1nc(NC2CCCCC2)c2[nH]cnc2n1	9%	13%	-2%	2%	-2%	0%
NC(=O)c1ccc(N=C2C(=O)Nc3ccc([N+](=O)[O-])cc32)cc1	8%	-9%	-10%	-3%	i	32µM*
